Experimental findings from PubChem BioAssay (NCI) are described below.

What all share (test): NCI-60 one-dose screen, 48 h (100 = growth as untreated, 0 = no growth, -100 = all killed)
One assay concerns T-47D breast. The settings on record: 10 µM unless noted.
The test system of the next assay is BT-549 breast. The settings on record: 10 µM unless noted.
The subject of another assay is SW-620 colon. The settings on record: 10 µM unless noted.
For the next assay, the system named is MCF7 breast. The settings on record: 10 µM unless noted.
In the next assay the test system is HCT-116 colon. The settings on record: 10 µM unless noted.
In a further assay the test system is HCC-2998 colon. The settings on record: 10 µM.
The subject of another assay is KM12 colon. The settings on record: 10 µM unless noted.
The next assay concerns MDA-MB-435 melanoma. The settings on record: 10 µM unless noted.

This is part of a sample that, as a whole, favours compounds with a hit. Of some 83,000 tested, about 20% had one in any assay.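 Single-concentration screen, 48 h exposure, 96-well plates. Endpoint: percent growth. Below 10 = active.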 A number with no mark means an inactive call. The source made the active and inactive calls.

Consider `O=C1C=CC2(NN=C(c3ccccc3)N2c2ccccc2)c2cccc(O)c21` (stereo unspecified), for which the growth is 78.8% in the assay with T-47D breast; 41.1% with BT-549 breast; 34.9% with SW-620 colon; 35.4% in the assay on MCF7 breast; 18.1% with HCT-116 colon; 54.2% with HCC-2998 colon. In addition, in the assay with KM12 colon, the growth is 47.3%.

With `Cc1ccc(N=C2CSc3nnc(-c4csc5c4CCCC5)n3N2)cc1`, the growth is 48.2% in the assay on T-47D breast; 31.3% in the assay on BT-549 breast; 29.9% in the assay on SW-620 colon; 21.4% with MCF7 breast; 13.9% in the assay on HCT-116 colon; 30.3% in the assay with HCC-2998 colon. Moreover, the growth with KM12 colon was 24%.

`COC(=O)c1[nH]cnc1/N=N/N(C)CCO`: the growth is 91.1% in the assay with T-47D breast; 98.4% with BT-549 breast; 112% in the assay on MDA-MB-435 melanoma; 102% with SW-620 colon; 96% in the assay with MCF7 breast; 106% in the assay on KM12 colon.

Turning to `O=C(Cn1ccnc1)Nc1ccc(-c2nc3ccccc3s2)cc1`, the growth in the assay with T-47D breast is 51.4%; with BT-549 breast, 65.1%; in the assay on SW-620 colon, 99.8%; in the assay on MCF7 breast, 61.3%; in the assay with HCT-116 colon, 68.2%; in the assay with HCC-2998 colon it was 94.9%. Besides, in the assay on KM12 colon, the growth was 84.4%.

Consider `COc1cc2ncnc(Oc3cccc(NC(=O)Nc4cc(C(C)(C)C(F)(F)F)on4)c3)c2cc1OC`, for which the growth with T-47D breast is 9.47% (active); in the assay with BT-549 breast, 37.4%; in the assay with SW-620 colon it was 27.4%; in the assay with MCF7 breast it was 37.8%; in the assay with HCT-116 colon it was 10.8%; with HCC-2998 colon it was 52.8%. The growth in the assay on KM12 colon was 42.4%.

With `Cc1cc(Oc2ccccc2)ccc1Nc1ncnc2ccc(-c3cnc(Cl)c(NS(C)(=O)=O)c3)cc12`, the growth was -22.4% (active) in the assay with T-47D breast; -0.502% (active) in the assay with BT-549 breast; 38.8% in the assay on SW-620 colon; 9.35% (active) in the assay with MCF7 breast; 22.9% with HCT-116 colon; 25.7% in the assay with HCC-2998 colon. In addition, the growth with KM12 colon is 34.5%.

Turning to `COc1cc(NC2CCC(=O)N2c2ccc(Cl)cc2Cl)cc(OC)c1OC` (stereo unspecified), the growth was 98.3% with T-47D breast; 109% in the assay with BT-549 breast; 96.8% in the assay on SW-620 colon; 96.6% in the assay on MCF7 breast; 97.1% in the assay with HCT-116 colon; 95.7% with HCC-2998 colon. The growth in the assay on KM12 colon is 97.7%.

As for `CN1C/C=C\CCOc2cccc(c2)-c2ccnc(n2)Nc2cccc(c2)C1`, the growth is -42.4% (active) in the assay with T-47D breast; -69.4% (active) with BT-549 breast; -5.5% (active) with SW-620 colon; -33% (active) in the assay on MCF7 breast; -50% (active) in the assay on HCT-116 colon; -40% (active) in the assay with HCC-2998 colon. Moreover, the growth in the assay with KM12 colon was -53.3% (active).

Consider `O=C(Cn1cncn1)Nc1ccc(-c2nc3ccccc3s2)cc1`, for which the growth was 64.9% in the assay with T-47D breast; 91.5% in the assay with BT-549 breast; 106% with SW-620 colon; 36.1% in the assay on MCF7 breast; 95.4% in the assay on HCT-116 colon; 93.9% in the assay with HCC-2998 colon. The growth in the assay with KM12 colon is 98.2%.

Take `COc1cc2ncnc(Nc3ccc(O)cc3)c2cc1OC`: the growth in the assay with T-47D breast was 53.9%; in the assay with BT-549 breast, 80%; in the assay on SW-620 colon, 112%; in the assay on MCF7 breast, 90.4%; in the assay on HCT-116 colon, 75.3%; in the assay with HCC-2998 colon it was 100%. The growth in the assay on KM12 colon was 89.7%.

With `O=C(CNc1nc(-c2ccc(Cl)cc2)cs1)Nc1ccc(-c2nc3ccccc3s2)cc1`, the growth with T-47D breast is 56.1%; in the assay with BT-549 breast, 107%; in the assay on SW-620 colon, 99.9%; in the assay on MCF7 breast it was 29.9%; in the assay on HCT-116 colon, 95.5%; with HCC-2998 colon it was 97.5%. Besides, the growth in the assay on KM12 colon was 99%.

On to `Cc1c(CN2CCN(C(=O)[C@H](C)O)CC2)sc2c(N3CCOCC3)nc(-c3cnc(N)nc3)nc12`, for which the growth is -38% (active) with T-47D breast; -3.06% (active) in the assay on BT-549 breast; 7.94% (active) in the assay on SW-620 colon; 1.68% (active) with MCF7 breast; 5.47% (active) in the assay on HCT-116 colon; 0.359% (active) in the assay with HCC-2998 colon. Besides, the growth in the assay on KM12 colon is 6.74% (active).

For `COc1cc(-c2nc(C(=O)Nc3ccc(C)cc3)nn2-c2ccc(F)c(F)c2)cc(OC)c1OC`, the growth is 77.1% with T-47D breast; 100% in the assay with BT-549 breast; 93.3% in the assay with MDA-MB-435 melanoma; 110% in the assay on SW-620 colon; 95.1% with MCF7 breast; 86.6% with HCC-2998 colon. Besides, in the assay on KM12 colon, the growth is 102%.

In the case of `c1ccc2c(c1)CCN(NCCN1CCCC1)C2`, the growth is 91.4% with T-47D breast; 99.8% in the assay on BT-549 breast; 94.8% in the assay with SW-620 colon; 96.5% in the assay on MCF7 breast; 85.6% with HCT-116 colon; 95% in the assay with HCC-2998 colon. Also, the growth in the assay on KM12 colon is 100%.

On to `COc1ccc(-c2nc(N)ncc2Oc2ccccc2OC)c(O)c1`, for which the growth with T-47D breast is 35.5%; with BT-549 breast, 36%; with MDA-MB-435 melanoma, -16.6% (active); in the assay with SW-620 colon, 20.6%; with MCF7 breast, 23.4%; in the assay with HCC-2998 colon, 50.6%. Besides, the growth in the assay with KM12 colon is 29.5%.

For `N#CC1(C#N)C(c2cccs2)NC(c2cccs2)C1(C#N)C#N` (stereo unspecified), the growth with T-47D breast was 91%; in the assay with BT-549 breast, 101%; in the assay on SW-620 colon, 108%; in the assay with MCF7 breast, 90.3%; with HCT-116 colon it was 97.6%; in the assay with HCC-2998 colon, 100%. In the assay on KM12 colon, the growth is 100%.

As to `CN(C)C[C@@H]1CCn2cc(c3ccccc32)C2=C(C(=O)NC2=O)c2cn(c3ccccc23)CCO1`, the growth is 21.2% in the assay with T-47D breast; -3.62% (active) in the assay on BT-549 breast; 20.2% in the assay on MDA-MB-435 melanoma; -57.6% (active) in the assay on SW-620 colon; -58.8% (active) with MCF7 breast; 22% in the assay on HCC-2998 colon. Moreover, in the assay on KM12 colon, the growth is 3.55% (active).

On to `CNC(=O)c1cccc2cc(Oc3ccnc4cc(OCC5(N)CC5)c(OC)cc34)ccc12`, for which the growth in the assay on T-47D breast is 92.2%; with BT-549 breast it was 59.7%; in the assay on SW-620 colon, 46.9%; in the assay on MCF7 breast, 49.1%; in the assay on HCT-116 colon, 33.2%; with HCC-2998 colon, 92%. The growth with KM12 colon was 45.9%.

As to `NC[C@@](O)(c1ccc(Cl)cc1)c1ccc(-c2cn[nH]c2)cc1`, the growth was -57.9% (active) in the assay on T-47D breast; 14.6% in the assay with BT-549 breast; 12.2% in the assay with MDA-MB-435 melanoma; 7.7% (active) in the assay on SW-620 colon; -22.2% (active) in the assay on MCF7 breast; 12.7% with HCC-2998 colon. Also, in the assay with KM12 colon, the growth was 16.6%.

Regarding `Nc1c2c(c(O)c3c1=C(CO)C=N3)=NCCS2`, the growth is -42.5% (active) in the assay with T-47D breast; -95.9% (active) with BT-549 breast; -76% (active) in the assay with SW-620 colon; -50.8% (active) in the assay with MCF7 breast; -90.7% (active) with HCT-116 colon; -94.2% (active) in the assay on HCC-2998 colon. Besides, the growth in the assay with KM12 colon was -70.4% (active).

Take `O=C1C=CC2(NN=C(c3ccccc3)N2c2cccc(Cl)c2)c2cccc(O)c21` (stereo unspecified): the growth in the assay on T-47D breast was 101%; in the assay with BT-549 breast it was 61.7%; in the assay with MDA-MB-435 melanoma, -91.9% (active); in the assay with SW-620 colon, 82%; in the assay with MCF7 breast it was 62.5%; in the assay with HCC-2998 colon, 90.8%. For the same compound, in the assay on KM12 colon, the growth is 64.9%.

As to `CCC1(/C=N/NC(N)=S)NC(=O)NC1=O` (stereo unspecified), the growth is 104% in the assay with T-47D breast; 103% in the assay with BT-549 breast; 114% in the assay on SW-620 colon; 97.7% in the assay with MCF7 breast; 101% with HCT-116 colon; 115% in the assay on HCC-2998 colon. In addition, the growth with KM12 colon is 113%.

As to `NC1=Nc2ccccc2N(O)N1`, the growth is 87.1% with T-47D breast; 95% in the assay with BT-549 breast; 105% in the assay with SW-620 colon; 94.2% in the assay on MCF7 breast; 93.3% in the assay on HCT-116 colon; 91.3% in the assay with HCC-2998 colon. In addition, in the assay with KM12 colon, the growth was 104%.

`CCCCCc1ccc(C)cc1OC(=O)CCl`: the growth is 102% in the assay on T-47D breast; 117% in the assay with MDA-MB-435 melanoma; 103% with SW-620 colon; 98% in the assay with MCF7 breast; 109% in the assay with HCT-116 colon; 109% in the assay with HCC-2998 colon. The growth with KM12 colon is 106%.

With `CC1(O)CCC2CC3OC3(C)CCC3OC3(C)C(O)CC1C2(C)C` (stereo unspecified), the growth in the assay on T-47D breast was 116%; in the assay on MDA-MB-435 melanoma it was 113%; in the assay with SW-620 colon, 99.2%; with MCF7 breast, 105%; with HCT-116 colon, 121%; with KM12 colon, 112%.

As to `Cc1cc(C(O)CN(C)C)cc2c1ccc1cc(C(C)C)ccc12` (stereo unspecified), the growth in the assay with T-47D breast was -33% (active); with MDA-MB-435 melanoma, -80.8% (active); with SW-620 colon, -89.8% (active); in the assay with MCF7 breast, -99.8% (active); with HCT-116 colon it was -100% (active); with HCC-2998 colon, -89.1% (active). In the assay with KM12 colon, the growth is -95.5% (active).

For `O=C(Nc1cccc([N+](=O)[O-])c1)c1ccc(Cl)c(Cl)c1`, the growth was 54.8% with T-47D breast; 92% with MDA-MB-435 melanoma; 96.2% in the assay with SW-620 colon; 49% in the assay on MCF7 breast; 56.8% in the assay on HCT-116 colon; 120% with HCC-2998 colon. Besides, the growth with KM12 colon is 93.8%.

Consider `Cc1cc(C2(c3ccc(O)c(C)c3)OS(=O)(=O)c3ccccc32)ccc1O`, for which the growth in the assay with T-47D breast is 110%; with MDA-MB-435 melanoma it was 113%; in the assay with SW-620 colon, 108%; in the assay with MCF7 breast it was 101%; in the assay with HCT-116 colon, 104%; in the assay with HCC-2998 colon it was 114%. Moreover, in the assay on KM12 colon, the growth is 110%.

For the compound `CCCCCCCCCNCCCCCCCCC`, the growth in the assay with T-47D breast was 57.7%; in the assay with MDA-MB-435 melanoma, 47.6%; in the assay on SW-620 colon, 41.5%; in the assay on MCF7 breast it was 13.4%; with HCT-116 colon, 20.2%; in the assay with HCC-2998 colon it was 23.8%. In the assay on KM12 colon, the growth was 22.6%.
